Compounds with a hit are over-represented: about 6% of the library has one in this group of screens.
D1 agonist: Allosteric Agonists of the Human D1 Dopamine Receptor: qHTS | activation, % at 2 µM | 360,000 compounds, 1% hits | HEK293 T-REx D1 cells, calcium flux, agonist mode | AID 504660, 2011; in the data active means activation above about 30%; further: 0% is about no effect
Target sequence (P21728 whole entry, looked up): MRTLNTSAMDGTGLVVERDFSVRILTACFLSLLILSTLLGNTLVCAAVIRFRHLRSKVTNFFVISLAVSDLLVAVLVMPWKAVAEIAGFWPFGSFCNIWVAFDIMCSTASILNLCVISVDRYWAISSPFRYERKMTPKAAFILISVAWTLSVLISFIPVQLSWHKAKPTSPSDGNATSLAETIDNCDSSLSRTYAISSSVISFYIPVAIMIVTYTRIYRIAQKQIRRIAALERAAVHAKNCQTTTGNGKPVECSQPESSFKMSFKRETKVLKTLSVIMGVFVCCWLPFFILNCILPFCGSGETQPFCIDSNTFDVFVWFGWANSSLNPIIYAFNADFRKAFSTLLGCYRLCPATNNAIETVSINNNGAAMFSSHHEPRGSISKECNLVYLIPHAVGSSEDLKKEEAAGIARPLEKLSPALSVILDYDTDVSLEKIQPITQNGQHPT
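Agonism was scored from calcium flux recorded over 180 s (1 read/s) after pintool compound addition, following a 10-cycle baseline. Cells were inducible force-coupled HEK293 TREx D1, plated overnight at 30 C and loaded with no-wash calcium dye.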
D1 PAM: Potentiators of Human D1 Dopamine Receptor: qHTS; D(1A) dopamine receptor (Homo sapiens), P21728; HEK293 TREx D1 cells, calcium flux, dopamine EC20 potentiation; potentiation, % at 10 µM; 360,000 compounds, 0.036% hits; AID 504651, 2011; in the data active means potentiation above about 30%; further: 0% is about no effect
D1 antagonist: Antagonist of Human D 1 Dopamine Receptor: qHTS; D(1A) dopamine receptor (Homo sapiens), P21728; HEK293 TREx D1 cells, calcium flux, dopamine EC80; hits give low values; activity change, negative = inhibition, % at 10 µM; 360,000 compounds, 3.2% hits; AID 504652, 2011; in the data active means activity change below about -30%; further: on the % scale 0 is the no-effect control and ±100 the full control effect
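After overnight tetracycline induction at 30 C, force-coupled D1 HEK293 cells took up a no-wash calcium dye at room temperature. Compounds were added and monitored 180 s, and the response to EC80 dopamine was then recorded.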
DRD3 agonist: qHTS of D3 Dopamine Receptor Agonist: qHTS | D(3) dopamine receptor (Homo sapiens), P35462 | D3R DiscoveRx beta-arrestin cells, luminescence, 90 min | max activation, % | 410,000 compounds, 0.58% hits | AID 652048, 2013; in the data active means max activation above about 30%; further: 0% is about no effect
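Agonist-mode cell screen: cells plated at 1500/well and incubated overnight at 37 °C, then exposed to library compounds for 90 min at 37 °C. Detection reagent was added for 30–60 min at room temperature, and luminescence was read.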
D3 antag: qHTS of D3 Dopamine Receptor Antagonist: qHTS; D(3) dopamine receptor (Homo sapiens), P35462; D3R cells, DiscoveRx beta-arrestin luminescence, antagonist mode; hits give low values; max response, negative = inhibition, %; 360,000 compounds, 2.5% hits; AID 652054, 2013; in the data active means max response below about -50%; further: on the % scale 0 is the no-effect control and ±100 the full control effect
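Cells expressing the human receptor were seeded at 1500 cells/well, incubated overnight at 37 degrees C in 5% CO2, then exposed to library compounds with dopamine controls for 90 minutes at 37 degrees C before luminescent detection.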
Starred values were filed as active, the others as inactive; ? = inconclusive; . = no result shown.

SMILES	D1 agonist	D1 PAM	D1 antagonist	DRD3 agonist	D3 antag
C=C1Cn2c(nnc2-c2ccc(Cl)cc2)S1	1.0	-9.7	-61.1*	0.3	12.5
CCCc1nc2c(s1)CCc1onc(-c3cccc([N+](=O)[O-])c3)c1-2	4.6	-2.7	3.8	34.4*	49.1
COc1ccc(N2CCN(CCCNC(=O)c3c(C)nn(-c4ccc(F)cc4)c3-n3cccc3)CC2)cc1	0.4	-1.5	10.1	-0.8	.
Cc1c(C(=O)N2CCN(c3ccccn3)CC2)oc2c(F)cccc12	2.8	-0.9	-10.8	60.0*	-12.2
COc1ccc(N2CC(c3nc(-c4ccccc4C)no3)CC2=O)cc1Cl (stereo not drawn)	8.2	-6.2	-10.7	0.3	.
CN(C)CCNC(=O)c1cc2c(s1)-c1ccccc1OC2	121.8*	-8.2	-53.5*	-13.0	-81.4*
COc1cc(CN(C(=O)COc2ccc(Br)cc2)c2ccccn2)cc(OC)c1OC	2.0	-0.8	-0.2	0.7	.
O=C(N/N=C/c1ccccn1)c1cc([N+](=O)[O-])cc([N+](=O)[O-])c1	1.1	-7.5	-24.8	-12.8	-78.2*
O=C(CSc1nc2ncccc2[nH]1)NCCc1ccccc1	0.0	-7.2	-38.9*	3.8	7.4
CC1=C(C(=O)OCc2ccccc2)C(c2cccc3ccccc23)NC(=O)N1CCCC(=O)O (stereo not drawn)	0.9	-1.3	-39.2*	1.2	0.4
CCCN1CCN(CCCNC(=O)c2cc3c(s2)-c2ccccc2OC3)CC1	4.8	-11.2	-12.1	-22.3	?
O=C(c1ccccc1)N1CCc2cc(CNS(=O)(=O)c3ccccc3Cl)ccc21	6.6	-1.9	0.3	3.0	.
Cc1cc(-c2csc3nc[nH]c(=S)c23)cc(C)c1C	17.1	-5.0	-48.7*	2.5	-6.2
CC(C)CCNC(=O)Nc1ccc2c(c1)N(Cc1ccccc1)C(=O)c1ccccc1S2	6.9	-0.9	11.9	6.4	.
Cc1cccc(NC(=O)C2CCN(S(=O)(=O)c3ccc4c(c3)CCCN4C(=O)C3CCC3)CC2)c1	1.6	-5.8	13.3	0.2	.
COc1ccc(/C=C/C(=O)N2CCC(c3nc4ccccc4o3)CC2)cc1OC	-0.2	0.1	2.1	-1.0	.
O=C1c2ccccc2C(=O)N1CC1CO1 (stereo not drawn)	.	.	.	62.9*	-2.3
CCOC(=O)c1ccccc1NC(=O)c1cnc(N2CCOCC2)c2ccccc12	5.2	5.7	16.6	11.0	.
O=C(NCc1ccco1)C1CCCCN1S(=O)(=O)c1ccc(F)cc1 (stereo not drawn)	-0.2	-6.2	-38.7*	0.0	16.2
CC(NC(=O)[C@H](NC(=O)[C@@H]1Cc2ccccc2CN1)c1ccccc1)c1ccccc1 (stereo partly drawn)	8.5	1.2	-4.6	13.7	-20.1
COc1ccc(CN2CCN(Cc3c[nH]c4ccccc34)CC2)cc1OC	.	.	.	-5.2	-51.7*
COc1ccc(CNCc2c(C(=O)O)c(C)n(Cc3ccccc3C)c2C)cc1OC	2.1	-0.7	-7.9	8.6	.
CCN(CC)CCNC(=O)c1ccc(NC(=O)c2ccccc2-c2ccc(C(F)(F)F)cc2)cc1	70.0*	-2.8	-18.7	-22.1	-27.7
O=C(NC1CC1)c1ccc(Cn2c(SCc3ccccc3F)nc3cccnc32)cc1	12.7	-4.0	12.1	-6.8	.
Cc1cc(CNC(=O)CC2C(=O)NCCN2Cc2ccccc2)nn1C (stereo not drawn)	1.2	-0.5	0.1	3.2	0.3
O=C(NCCN1CCC(n2c(=O)[nH]c3ccccc32)CC1)c1ccc(Cl)cc1	.	.	.	-15.3	-50.7*
CN1CCN(c2ccc(CNC(=O)c3cccc4c(-c5ccc(F)c(F)c5)coc34)cc2)CC1	.	.	.	-14.5	-83.1*
CC1CCN(S(=O)(=O)c2cc(C(=O)N3CCN(c4cccc(Cl)c4)CC3)n(C)c2)CC1	0.5	0.6	3.3	-5.6	.
COC(=O)/C=c1/s/c(=C(\C#N)C(=O)NCc2ccco2)n(-c2ccccc2)c1=O	1.1	-2.3	-33.0*	-2.4	1.5
CCOC(=O)COc1ccc2c(C)c(CCN(CC)CC)c(=O)oc2c1	.	.	.	5.5	.

Screening results: PubChem BioAssay, National Center for Advancing Translational Sciences (NCATS)
